Laboratory results from PubChem BioAssay (NCI).
This is part of a sample that, as a whole, favours compounds with a hit. Of some 83,000 tested, about 20% had one in any assay.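 Each cell line was grown in a 96-well plate and treated with one concentration of compound for 48 hours. Values below 10 were considered active.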 The source made the active and inactive calls. Starred links: 1 amine or outer side, 2 acyl side, 3 side chain; linkers in the order of their positions; H or OH if unused. Positions of bridges follow the written chain, without caps; N, C: chain ends. Non-standard residues stand in square brackets, D forms with d. Residues, ends and D or L forms follow the SMILES beside them. Chains are numbered I, II in the order given. Actinocin(9to1) = Cc1c2oc3c(C)ccc(C(=O)[*:1])c3nc-2c(C(=O)[*:2])c(N)c1=O; aThr = C[C@H](O)[C@H](N)C(=O)O; NMeV = CN[C@H](C(=O)O)C(C)C; Sar = CNCC(=O)O

Experiments:
Experiment in all cases: NCI-60 one-dose screen, 48 h (100 = growth as untreated, 0 = no growth, -100 = all killed)
HCT-15 colon = tested on: HCT-15 colon
HT29 colon = tested on: HT29 colon
SNB-75 CNS = tested on: SNB-75 CNS
SNB-19 CNS = tested on: SNB-19 CNS
U251 CNS = tested on: U251 CNS
PC-3 prostate = tested on: PC-3 prostate
SK-MEL-5 melanoma = tested on: SK-MEL-5 melanoma
UACC-62 melanoma = tested on: UACC-62 melanoma
LOX IMVI melanoma = tested on: LOX IMVI melanoma
SK-MEL-28 melanoma = settings: 10 µM
EKVX NSCLC = tested on: EKVX NSCLC
SN12C renal = tested on: SN12C renal
UO-31 renal = tested on: UO-31 renal
TK-10 renal = tested on: TK-10 renal
ACHN renal = tested on: ACHN renal
CAKI-1 renal = tested on: CAKI-1 renal
A498 renal = tested on: A498 renal
CCRF-CEM leukemia = tested on: CCRF-CEM leukemia
MOLT-4 leukemia = tested on: MOLT-4 leukemia
SK-MEL-2 melanoma = tested on: SK-MEL-2 melanoma

Measured: growth

CSc1ccc2c(c1)C(N1CCN(C)CC1)Cc1ccccc1S2 (stereo not given)
active: HT29 colon; 10 µM -15.9% | SNB-75 CNS; 10 µM 0.687% | SK-MEL-5 melanoma; 10 µM -86.6% | UACC-62 melanoma; 10 µM -69.5% | LOX IMVI melanoma; 10 µM -5.64% | SK-MEL-28 melanoma -63.8% | MOLT-4 leukemia; 10 µM -23.3%
inactive: HCT-15 colon; 10 µM 10.3% | SNB-19 CNS; 10 µM 54.7% | U251 CNS; 10 µM 33.3% | PC-3 prostate; 10 µM 26.5% | EKVX NSCLC; 10 µM 55.9% | SN12C renal; 10 µM 35.6% | UO-31 renal; 10 µM 15.5% | TK-10 renal; 10 µM 43.1% | ACHN renal; 10 µM 12% | CAKI-1 renal; 10 µM 19.5% | A498 renal; 10 µM 16.4% | CCRF-CEM leukemia; 10 µM 31.7%

N#C/C(=C1C=C/C(=N\O)C(Cl)=C\1)c1ccccc1
active: LOX IMVI melanoma; 10 µM 1.14% | CAKI-1 renal; 10 µM 5.29%
inactive: HCT-15 colon; 10 µM 22.2% | HT29 colon; 10 µM 23% | SNB-75 CNS; 10 µM 59.4% | SNB-19 CNS; 10 µM 80.5% | PC-3 prostate; 10 µM 14.5% | SK-MEL-5 melanoma; 10 µM 46.8% | UACC-62 melanoma; 10 µM 26.2% | SK-MEL-28 melanoma 68.9% | SN12C renal; 10 µM 34.8% | UO-31 renal; 10 µM 34% | TK-10 renal; 10 µM 53.1% | ACHN renal; 10 µM 25.7% | A498 renal; 10 µM 86.5% | MOLT-4 leukemia; 10 µM 33.6%

Cc1c2oc3c(C)ccc(C(=O)N[C@@H]4C(=O)N[C@H](C(C)C)C(=O)N5CCC[C@H]5C(=O)N(C)CC(=O)N(C)[C@@H](C(C)C)C(=O)O[C@H]4C)c3nc-2c(C(=O)N[C@@H]2C(=O)N[C@H](C(C)C)C(=O)N3CCC[C@H]3C(=O)N(C)CC(=O)N(C)[C@@H](C(C)C)C(=O)O[C@H]2C)c(N)c1=O (I: [aThr][dV]P[Sar][NMeV] / II: [aThr][dV]P[Sar][NMeV]; ester I:1-I:C, II:1-II:C; linker I:N-II:N via Actinocin(9to1))
inactive: HCT-15 colon; 0.0025 µM 74.4% | HT29 colon; 0.0025 µM 29.4% | SNB-75 CNS; 0.0025 µM 39.6% | SNB-19 CNS; 0.0025 µM 38.2% | U251 CNS; 0.0025 µM 22.1% | PC-3 prostate; 0.0025 µM 42.8% | SK-MEL-5 melanoma; 0.0025 µM 30.8% | UACC-62 melanoma; 0.0025 µM 36.5% | LOX IMVI melanoma; 0.0025 µM 24.3% | SK-MEL-2 melanoma; 0.0025 µM 75.4% | EKVX NSCLC; 0.0025 µM 54% | SN12C renal; 0.0025 µM 46.6% | SN12C renal; 10 µM 14.9% | UO-31 renal; 0.0025 µM 99.4% | TK-10 renal; 0.0025 µM 87.7% | ACHN renal; 0.0025 µM 62% | CAKI-1 renal; 0.0025 µM 92.2% | A498 renal; 0.0025 µM 32.4% | CCRF-CEM leukemia; 0.0025 µM 42.3% | MOLT-4 leukemia; 0.0025 µM 23%
active: HCT-15 colon; 10 µM 2.4% | HT29 colon; 10 µM -24.1% | SNB-75 CNS; 10 µM -73.6% | SNB-19 CNS; 10 µM -0.258% | U251 CNS; 10 µM 6.96% | PC-3 prostate; 10 µM 0.295% | SK-MEL-5 melanoma; 10 µM -94.8% | UACC-62 melanoma; 10 µM -74.5% | LOX IMVI melanoma; 10 µM 9.98% | SK-MEL-2 melanoma; 10 µM -53.1% | EKVX NSCLC; 10 µM -11% | UO-31 renal; 10 µM -12.6% | TK-10 renal; 10 µM 9.15% | ACHN renal; 10 µM 3.24% | CAKI-1 renal; 10 µM -13.7% | CCRF-CEM leukemia; 10 µM 0.799% | MOLT-4 leukemia; 10 µM -7.29%

CN1CCN(c2ccc3nc(-c4ccc5nc(-c6ccc(O)cc6)[nH]c5c4)[nH]c3c2)CC1
inactive: HCT-15 colon; 10 µM 94.3% | HT29 colon; 10 µM 82.1% | SNB-75 CNS; 10 µM 54.9% | SNB-19 CNS; 10 µM 106% | U251 CNS; 10 µM 87.5% | PC-3 prostate; 10 µM 69.7% | UACC-62 melanoma; 10 µM 39.5% | LOX IMVI melanoma; 10 µM 93.9% | SK-MEL-2 melanoma; 10 µM 108% | EKVX NSCLC; 10 µM 105% | SN12C renal; 10 µM 88.9% | UO-31 renal; 10 µM 103% | TK-10 renal; 10 µM 111% | ACHN renal; 10 µM 94.4% | CAKI-1 renal; 10 µM 92.6% | CCRF-CEM leukemia; 10 µM 74% | MOLT-4 leukemia; 10 µM 76.4%
active: SK-MEL-5 melanoma; 10 µM -19.3%
